In PubChem BioAssay (Tox21) one finds cytotoxicity increase and Potency data, which are given here for 40 compounds.

Results filed as inconclusive are left out. Where a call stands in place of a potency, no number is given. Calls of active or inactive are those of the source. Calls come from the whole dose curve; as a rule, active = well fitted activation curve with a large enough effect in the repeat runs; inconclusive = weak or mixed curves; inactive = flat fitted curve, though single readings scatter.
Potency is the fitted concentration of half-maximal effect.

This assay in a line: A CellTox Green Cytotoxicity Assay to monitor cytotoxicity in HepG2 cells - 32 hour (AID 1224883). Note: nearly all actives have a fitted effect of over 50% in size. The following applies: CellTox Green fluorescence; series mostly up to 76.8 µM. From the text: National Center for Advancing Translational Sciences [NCATS]
NIH Chemical Genomics Center [NCGC]
U.S. Environmental Protection Agency [EPA]
National Institutes of Environmental Health Sciences [NIEHS]
National Toxicology Program [NTP]
Cell-based models are critical for drug discovery. Determining the natural cytotoxic effects resulting from test compounds is an essential research activity. A CellTox Green Cytotoxicity Assay to monitor cytotoxicity in real time of continues cell culture during 40 hours of the compound treatment was used to screen Tox21 10K library compounds in HepG2 cells. CellTox Green Cytotoxicity Assay is a nonlytic, homogeneous, biofluorescent method to measure cytotoxicity in cell culture after experimental manipulation. The assay system uses a proprietary asymmetric cyanine dye that is excluded from viable cells but preferentially stains the dead cell's DNA. […] Viable cells produce no appreciable increases in fluorescence. Therefore, the fluorescence signal produced by the binding interaction with dead cell DNA is proportional to cytotoxicity.
The mixture of HepG2 cell suspension and reagents were dispensed at 600cells/6 ul/well in 1536-well tissue culture treated black solid bottom plates using a Multidrop dispenser. After the assay plates were incubated at a 37 C/5% CO2 incubator for 5 hours, 23 nL of compounds dissolved in DMSO, positive and negative controls was transferred to the assay plate by a pintool work station. The plates were incubated at 37 C for 40 hours. The fluorescence intensity were measured at 0h, 8h, 16h, 24h, 32h and 40h time points using ViewLux plate reader during compound treatment.
Regarding `CN1CCN(c2c(F)cc3c(=O)c(C(=O)O)cn4c3c2OCN4C)CC1`, the cytotoxicity increase was -4.96% [at 15.8 µM] (inactive). With `CCC(=O)OC/C=C/c1ccccc1`, the Potency entry was “inactive”. On the same count and under the same terms, then `CCNC(=O)N1CCN(CCCC(c2ccc(F)cc2)c2ccc(F)cc2)CC1`, with 21.3 µM (active). On the same count and under the same terms, then `CC(=O)Nc1ccccc1C`, with “inactive”; and `CN1C(=O)CC(C)(c2ccccc2)C1=O` (stereo not given), with “inactive”.

With `CC(C)CCCCCCOC(=O)CCCCC(=O)OCCCCCCC(C)C`, the Potency entry is “inactive”.

With `CCC(C)=O`, the Potency entry was “inactive”. The same measure, in the same setting: for `CCCOC(=O)c1ccc(N)cc1` the value was “inactive”. As to `CCCCN(CCCC)C(=S)SSC(=S)N(CCCC)CCCC`, the Potency result was “inactive”. With `[O]=[Bi]`, the cytotoxicity increase was -9.49% [at 6.97 µM] (inactive). Turning to `Fc1ccccc1[C@@H](F)COC1CCC(Nc2ncnc3[nH]ncc23)CC1` (stereo not given in full), the Potency entry is “inactive”. On to `CCCCC(=O)O[C@]1(C(=O)CO)[C@@H](C)C[C@H]2[C@@H]3CCC4=CC(=O)C=C[C@]4(C)[C@@]3(F)[C@@H](O)C[C@@]21C`, for which the Potency result was “inactive”.

Regarding `O=C(CCCN1CCC(O)(c2ccc(Br)cc2)CC1)c1ccc(F)cc1`, the Potency is 26.8 µM (active). Still for that read-out and setting: then `N#C/C(=C1/SC[C@@H](c2ccc(Cl)cc2Cl)S1)n1ccnc1`, with “inactive”; and `CCCCCCOC(=O)CCCCCCCC(=O)OCCCCCC`, with “inactive”; and `NCC1CCCC(CN)C1` (stereo not given), with “inactive”. Same read-out and setting: then `CC(C)CCCCCOC(=O)CCCCC(=O)OCCCCCC(C)C`, with “inactive”; and `CO/N=C1\CN(c2nc3c(cc2F)c(=O)c(C(=O)O)cn3C2CC2)CC1CN` (stereo not given), with “inactive”. Same read-out and setting: then `Cc1c(C(=O)NN2CCCCC2)nn(-c2ccc(Cl)cc2Cl)c1-c1ccc(Cl)cc1`, with “inactive”; and `OCC1CC=CCC1` (stereo not given), with “inactive”; and `Cc1ccnc2ccccc12`, with “inactive”.

As to `CO[C@H]1O[C@H](CO)[C@@H](O)[C@H](O)[C@H]1O`, the Potency entry was “inactive”.

On to `COC(=O)[C@@H]1CC2=CC(=O)CC[C@]2(C)[C@@]23O[C@@H]2C[C@@]2(C)[C@@H](CC[C@@]24CCC(=O)O4)[C@H]13`, for which the Potency result was “inactive”. On to `CC(C)C(=O)O`, for which the Potency result was “inactive”.

As to `CCOC(=O)c1ccccc1OC`, the Potency result was “inactive”.

Regarding `CC(=O)OCC(=O)[C@H]1CC[C@H]2[C@@H]3CCC4=CC(=O)CC[C@]4(C)[C@H]3CC[C@]12C`, the Potency result is “inactive”. With `CN(C)CCOC1=Cc2ccccc2Sc2ccc(Cl)cc21`, the Potency was 23.9 µM (active).

For `COCC(O)CO` (stereo not given), the Potency entry was “inactive”. Still for that read-out and setting: then `Cc1oncc1C(=O)Nc1ccc(C(F)(F)F)cc1`, with “inactive”; and `C(=C\c1ccccc1)/CN1CCN(C(c2ccccc2)c2ccccc2)CC1`, with “inactive”. For the compound `Nc1ccc(Cl)cc1[N+](=O)[O-]`, the Potency result is “inactive”. The same measure, in the same setting: then `COc1cc2[nH]c(=O)[nH]c(=O)c2cc1OC`, with “inactive”; and `O=C(CCCCCCCCC#CI)Oc1ccccc1`, with “inactive”; and `CCCCCCCCCCOS(=O)(=O)O`, with “inactive”.

Take `O=C(NCCCN1CCOCC1)c1ccc(Cl)cc1`: the Potency result was “inactive”.

For `O=[N+]([O-])c1cccc(S(=O)(=O)NCCNS(=O)(=O)c2cccc([N+](=O)[O-])c2)c1`, the Potency result was “inactive”.

`CC1CC(=O)NN=C1c1ccc(NCC(C)(C)NCC(O)COc2cc(Cl)ccc2C#N)cc1` (stereo not given): the Potency result was “inactive”. The same measure, in the same setting: for `CC(=O)[C@H]1CC[C@H]2[C@@H]3C=CC4=CC(=O)CC[C@@]4(C)[C@@H]3CC[C@]12C` the value was “inactive”. For `CC(=O)N(c1onc(C)c1C)S(=O)(=O)c1ccc(N)cc1`, the Potency entry is “inactive”. Still for that read-out and setting: then `C[C@@H]1C[C@H]2[C@@H]3CCC4=CC(=O)C=C[C@]4(C)[C@@]3(F)[C@@H](O)C[C@]2(C)[C@H]1C(=O)CO`, with “inactive”.
